Measurements: the supplement of paper PMC4466140

Assays:
Assay in all cases: SPOT peptide array binding signal intensity (averaged, normalized) (arbitrary units (background-subtracted, floor 0; scale differs between SH3 domains)); higher = stronger binding of the SH3 domain to the peptide
[1] = biological target: AgAbp1
In short: (§1)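 Peptides were synthetic 15-mers on cellulose membranes, with every cysteine replaced by serine. They were incubated overnight at 4°C with GST-SH3 domains from four yeast species at 10 μg/ml in TBS-based blocking buffer. Binding signal, the replicate-averaged normalized and background-subtracted spot intensity, is in arbitrary units that differ between domains.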

[2] = biological target: AgBbc1
In short: as §1

[3] = biological target: AgBem1-D1
In short: as §1

[4] = biological target: AgBzz1-D1
In short: as §1

[5] = biological target: AgBzz1-D2
In short: as §1

[6] = biological target: AgCyk3
In short: as §1

[7] = biological target: AgFus1
In short: as §1

[8] = biological target: AgHof1
In short: as §1

[9] = biological target: AgHse1
In short: as §1

[10] = biological target: AgLsb1
In short: as §1

[11] = biological target: AgLsb4
In short: as §1

[12] = biological target: AgMyo5
In short: as §1

[13] = biological target: AgNbp2
In short: as §1

[14] = biological target: AgRvs167
In short: as §1

[15] = biological target: AgSho1
In short: as §1

[16] = biological target: AgSla1-D1-D2
In short: as §1

[17] = biological target: AgSla1-D3
In short: as §1

[18] = biological target: CaAbp1-D1
In short: as §1

[19] = biological target: CaAbp1-D2
In short: as §1

[20] = biological target: CaBbc1
In short: as §1

[21] = biological target: CaBem1-D1
In short: as §1

[22] = biological target: CaBzz1-D1
In short: as §1

[23] = biological target: CaBzz1-D2
In short: as §1

[24] = biological target: CaCyk3
In short: as §1

[25] = biological target: CaFus1
In short: as §1

[26] = biological target: CaHof1
In short: as §1

[27] = biological target: CaHse1
In short: as §1

[28] = biological target: CaLsb1
In short: as §1

[29] = biological target: CaLsb4
In short: as §1

[30] = biological target: CaMyo5
In short: as §1

[31] = biological target: CaNbp2
In short: as §1

[32] = biological target: CaRvs167
In short: as §1

[33] = biological target: CaRvs167-3
In short: as §1

[34] = biological target: CaSho1
In short: as §1

[35] = biological target: CaSla1-D1-D2
In short: as §1

[36] = biological target: CaSla1-D3
In short: as §1

[37] = biological target: ScAbp1
In short: as §1

[38] = biological target: ScBbc1
In short: as §1

[39] = biological target: ScBem1-D1
In short: as §1

[40] = biological target: ScBzz1-D1
In short: as §1

[41] = biological target: ScBzz1-D2
In short: as §1

[42] = biological target: ScCyk3
In short: as §1

[43] = biological target: ScFus1
In short: as §1

[44] = biological target: ScHof1
In short: as §1

[45] = biological target: ScHse1
In short: as §1

[46] = biological target: ScLsb1
In short: as §1

[47] = biological target: ScLsb2
In short: as §1

[48] = biological target: ScLsb3
In short: as §1

[49] = biological target: ScLsb4
In short: as §1

[50] = biological target: ScMyo3
In short: as §1

[51] = biological target: ScMyo5
In short: as §1

[52] = biological target: ScNbp2
In short: as §1

[53] = biological target: ScPex13
In short: as §1

[54] = biological target: ScRvs167
In short: as §1

[55] = biological target: ScSho1
In short: as §1

[56] = biological target: ScSla1-D1-D2
In short: as §1

[57] = biological target: ScSla1-D3
In short: as §1

[58] = biological target: SpAbp1-D1
In short: as §1

[59] = biological target: SpBbc1
In short: as §1

[60] = biological target: SpBzz1-D1
In short: as §1

[61] = biological target: SpBzz1-D2
In short: as §1

[62] = biological target: SpCyk3
In short: as §1

[63] = biological target: SpHof1
In short: as §1

[64] = biological target: SpHof1-2
In short: as §1

[65] = biological target: SpHof1-3
In short: as §1

[66] = biological target: SpHse1
In short: as §1

[67] = biological target: SpLsb1
In short: as §1

[68] = biological target: SpLsb4
In short: as §1

[69] = biological target: SpMyo1
In short: as §1

[70] = biological target: SpNbp2
In short: as §1

[71] = biological target: SpPex13
In short: as §1

[72] = biological target: SpRvs167
In short: as §1

[73] = biological target: SpSla1-D1-D2
In short: as §1

[74] = biological target: SpSla1-D3
In short: as §1

NFLRLLIGLPSQNEL
SPOT peptide array binding signal intensity [1]: ≤ 0 | SPOT peptide array binding signal intensity [2]: 4.25 | SPOT peptide array binding signal intensity [3]: 132 | SPOT peptide array binding signal intensity [4]: 17.5 | SPOT peptide array binding signal intensity [5]: 6.5 | SPOT peptide array binding signal intensity [6]: 3.5 | SPOT peptide array binding signal intensity [7]: 950 | SPOT peptide array binding signal intensity [8]: 31.5 | SPOT peptide array binding signal intensity [9]: 2760 | SPOT peptide array binding signal intensity [10]: ≤ 0 | SPOT peptide array binding signal intensity [11]: 248 | SPOT peptide array binding signal intensity [12]: 2.75 | SPOT peptide array binding signal intensity [13]: 39 | SPOT peptide array binding signal intensity [14]: 2 | SPOT peptide array binding signal intensity [15]: 263 | SPOT peptide array binding signal intensity [16]: 50 | SPOT peptide array binding signal intensity [17]: 4.5 | SPOT peptide array binding signal intensity [18]: ≤ 0 | SPOT peptide array binding signal intensity [19]: ≤ 0 | SPOT peptide array binding signal intensity [20]: ≤ 0 | SPOT peptide array binding signal intensity [21]: ≤ 0 | SPOT peptide array binding signal intensity [22]: 39 | SPOT peptide array binding signal intensity [23]: 37 | SPOT peptide array binding signal intensity [24]: 4 | SPOT peptide array binding signal intensity [25]: 2560 | SPOT peptide array binding signal intensity [26]: 1.5 | SPOT peptide array binding signal intensity [27]: 156 | SPOT peptide array binding signal intensity [28]: 2.5 | SPOT peptide array binding signal intensity [29]: 3 | SPOT peptide array binding signal intensity [30]: 8.25 | SPOT peptide array binding signal intensity [31]: 259 | SPOT peptide array binding signal intensity [32]: 72 | SPOT peptide array binding signal intensity [33]: 143 | SPOT peptide array binding signal intensity [34]: 731 | SPOT peptide array binding signal intensity [35]: ≤ 0 | SPOT peptide array binding signal intensity [36]: 41.2 | SPOT peptide array binding signal intensity [37]: ≤ 0 | SPOT peptide array binding signal intensity [38]: 0.5 | SPOT peptide array binding signal intensity [39]: 18 | SPOT peptide array binding signal intensity [40]: 19 | SPOT peptide array binding signal intensity [41]: 21 | SPOT peptide array binding signal intensity [42]: 101 | SPOT peptide array binding signal intensity [43]: 1020 | SPOT peptide array binding signal intensity [44]: 1.5 | SPOT peptide array binding signal intensity [45]: 2880 | SPOT peptide array binding signal intensity [46]: 0.75 | SPOT peptide array binding signal intensity [47]: ≤ 0 | SPOT peptide array binding signal intensity [48]: 276 | SPOT peptide array binding signal intensity [49]: ≤ 0 | SPOT peptide array binding signal intensity [50]: 4 | SPOT peptide array binding signal intensity [51]: ≤ 0 | SPOT peptide array binding signal intensity [52]: 53 | SPOT peptide array binding signal intensity [53]: ≤ 0 | SPOT peptide array binding signal intensity [54]: 11.7 | SPOT peptide array binding signal intensity [55]: 1160 | SPOT peptide array binding signal intensity [56]: ≤ 0 | SPOT peptide array binding signal intensity [57]: 8.5 | SPOT peptide array binding signal intensity [58]: 1 | SPOT peptide array binding signal intensity [59]: 3.75 | SPOT peptide array binding signal intensity [60]: 22

TPEIPPPLPPKIMVH
SPOT peptide array binding signal intensity [1]: ≤ 0 | SPOT peptide array binding signal intensity [2]: ≤ 0 | SPOT peptide array binding signal intensity [3]: ≤ 0 | SPOT peptide array binding signal intensity [4]: ≤ 0 | SPOT peptide array binding signal intensity [5]: 4.5 | SPOT peptide array binding signal intensity [6]: ≤ 0 | SPOT peptide array binding signal intensity [7]: ≤ 0 | SPOT peptide array binding signal intensity [8]: 631 | SPOT peptide array binding signal intensity [9]: 822 | SPOT peptide array binding signal intensity [10]: ≤ 0 | SPOT peptide array binding signal intensity [11]: 232 | SPOT peptide array binding signal intensity [12]: 496 | SPOT peptide array binding signal intensity [13]: ≤ 0 | SPOT peptide array binding signal intensity [14]: 9.33 | SPOT peptide array binding signal intensity [15]: 66 | SPOT peptide array binding signal intensity [16]: ≤ 0 | SPOT peptide array binding signal intensity [17]: ≤ 0 | SPOT peptide array binding signal intensity [18]: 6.5 | SPOT peptide array binding signal intensity [19]: ≤ 0 | SPOT peptide array binding signal intensity [20]: ≤ 0 | SPOT peptide array binding signal intensity [21]: ≤ 0 | SPOT peptide array binding signal intensity [22]: ≤ 0 | SPOT peptide array binding signal intensity [23]: ≤ 0 | SPOT peptide array binding signal intensity [24]: ≤ 0 | SPOT peptide array binding signal intensity [25]: 74 | SPOT peptide array binding signal intensity [26]: 20.5 | SPOT peptide array binding signal intensity [27]: 3420 | SPOT peptide array binding signal intensity [28]: ≤ 0 | SPOT peptide array binding signal intensity [29]: 1090 | SPOT peptide array binding signal intensity [30]: 25.5 | SPOT peptide array binding signal intensity [31]: 9 | SPOT peptide array binding signal intensity [32]: 29.8 | SPOT peptide array binding signal intensity [33]: ≤ 0 | SPOT peptide array binding signal intensity [34]: 124 | SPOT peptide array binding signal intensity [35]: ≤ 0 | SPOT peptide array binding signal intensity [36]: ≤ 0 | SPOT peptide array binding signal intensity [37]: ≤ 0 | SPOT peptide array binding signal intensity [38]: ≤ 0 | SPOT peptide array binding signal intensity [39]: ≤ 0 | SPOT peptide array binding signal intensity [40]: ≤ 0 | SPOT peptide array binding signal intensity [41]: 11 | SPOT peptide array binding signal intensity [42]: ≤ 0 | SPOT peptide array binding signal intensity [43]: ≤ 0 | SPOT peptide array binding signal intensity [44]: 722 | SPOT peptide array binding signal intensity [45]: ≤ 0 | SPOT peptide array binding signal intensity [46]: 109 | SPOT peptide array binding signal intensity [47]: ≤ 0 | SPOT peptide array binding signal intensity [48]: 6940 | SPOT peptide array binding signal intensity [49]: 376 | SPOT peptide array binding signal intensity [50]: 611 | SPOT peptide array binding signal intensity [51]: 380 | SPOT peptide array binding signal intensity [52]: 2 | SPOT peptide array binding signal intensity [53]: 1210 | SPOT peptide array binding signal intensity [54]: 525 | SPOT peptide array binding signal intensity [55]: 1610 | SPOT peptide array binding signal intensity [56]: ≤ 0 | SPOT peptide array binding signal intensity [57]: ≤ 0 | SPOT peptide array binding signal intensity [58]: ≤ 0 | SPOT peptide array binding signal intensity [59]: 0.5 | SPOT peptide array binding signal intensity [60]: 68 | SPOT peptide array binding signal intensity [61]: ≤ 0 | SPOT peptide array binding signal intensity [62]: ≤ 0 | SPOT peptide array binding signal intensity [63]: ≤ 0 | SPOT peptide array binding signal intensity [64]: 0.5 | SPOT peptide array binding signal intensity [65]: ≤ 0 | SPOT peptide array binding signal intensity [66]: 148 | SPOT peptide array binding signal intensity [67]: 463 | SPOT peptide array binding signal intensity [68]: 852 | SPOT peptide array binding signal intensity [69]: 723 | SPOT peptide array binding signal intensity [70]: ≤ 0 | SPOT peptide array binding signal intensity [71]: 9 | SPOT peptide array binding signal intensity [72]: 1520 | SPOT peptide array binding signal intensity [73]: ≤ 0 | SPOT peptide array binding signal intensity [74]: ≤ 0
